# HPGD inh: HPGD (human) dehydrogenase inhibition | hit rate 4.3% among 150,000 | Potency, µM, actives largely listed as inhibitors | purified HPGD, NADH fluorescence kinetic, PGE2 substrate
# Target sequence (P15428 whole entry, looked up): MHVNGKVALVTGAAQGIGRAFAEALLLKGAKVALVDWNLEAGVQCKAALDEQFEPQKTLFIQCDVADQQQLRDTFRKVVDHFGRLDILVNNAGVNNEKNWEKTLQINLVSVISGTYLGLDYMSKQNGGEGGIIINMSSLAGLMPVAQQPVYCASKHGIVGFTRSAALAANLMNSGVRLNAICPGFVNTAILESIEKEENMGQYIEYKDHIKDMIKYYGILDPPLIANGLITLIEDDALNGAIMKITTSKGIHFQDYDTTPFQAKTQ
#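 20 nM HPGD preincubated 15 min at room temperature with compound in 50 mM Tris-HCl pH 8, 0.01% Tween 20. Started with 1 mM NAD+ and 30 uM prostaglandin E2; NADH fluorescence (360/450 nm) read 5 times over 30-s intervals, last minus first.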
# ALDH1A1 inh: inhibitors of human aldehyde dehydrogenase 1A1 | Potency, µM (series often up to 75.3 µM), most hits filed as inhibitors | Purified ALDH1A1, NADH fluorescence, propionaldehyde substrate | P00352 | hit rate 7.3% among 220,000
# PNC assembly inh: inhibitors of perinucleolar compartment assembly. PC3M PTB-GFP, PNC prevalence imaging, 16 h; hits give low values. activity change (PNC), negative = inhibition, % at 10 µM. hit rate 3.1% among 140,000;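 active means readout at or below -70, meaning at least 70% loss of cells showing the perinucleolar compartment, a nuclear body marking cancer cells; inconclusive means readout between -30 and a set limit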
#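 PC3M cells stably expressing PTB-GFP, 750–1000 cells/well, treated 16 h at 37 °C with compound (23 nl of library stock), in duplicate. After paraformaldehyde fixation and Hoechst stain, imaged at 20x; PNC prevalence scored by image analysis.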
# A number is an active result; 0 = inactive; ? = inconclusive; - = no result given; [ ] = another dose, or the depositor's remark. Sampled rows, rich in hits. Any-hit rate of the full collection: about 11%. Unless noted, the call rests on the fitted dose curve; in most records, active means well fitted inhibition curve with a large enough effect (not every such curve was filed as active); inconclusive means small, poorly fitted or top-dose-only effect, or another doubt; inactive means no such curve, though single readings can be large or run the other way.
SMILES,HPGD inh,ALDH1A1 inh,PNC assembly inh
Cc1cccc(C)c1OCC(=O)N/N=C/C=C/c1ccco1,-,12.6µM,-
CC1(C)Cc2c(c(=S)nc(-c3ccccc3)n2CCCN2CCOCC2)CO1,0,0,0
O=C(COc1ccc(Cl)cc1Cl)Nc1ccc(Cl)cn1,8.9µM,0,0
COC(=O)c1ccc2nc(Nc3nc4c(F)cc(F)cc4s3)sc2c1,?,?,-100
COc1ccc(/C=C2/N=C(SCC(=O)Nc3cc(C)on3)N(c3ccccc3)C2=O)cc1,0,0,0
O=C(CCl)Nc1ccc(N2CCCCCC2)cc1,-,2.2µM,-
Nc1ccc2c(c1)C/C(=C/c1ccco1)C2=O,?,?,0
c1coc(-c2nnc(-c3cccs3)o2)c1,?,?,0
COc1cc2c(cc1OC)C(CC#N)=NC(C)(C)C2,0,2µM,0
Cc1ccc(C(C)C)c(OCc2nn(CC(=O)c3ccc(Cl)cc3)c3[n+]2CCCCC3)c1,-,0,-
CC(C)NC(=O)COC(=O)c1cc(Br)ccc1Cl,22µM,0,0
CCOC(=O)c1ccc(Nc2ncccc2[N+](=O)[O-])cc1,-,0,-
CCN(CC)C(=O)CSc1nc2ccccc2c(=O)n1CC1CCCCC1,-,11.2µM,0
COc1cccc(Cn2c(=O)c(-c3cn(C)c4ccccc34)nc3cnc(OC)nc32)c1,-,0,-
CNC(=O)c1c(I)c(C(=O)NCC(=O)Nc2c(I)c(C(=O)O)c(I)c(C(=O)NCCO)c2I)c(I)c(N(C)C(C)=O)c1I,0,0,-
CC1(C)CC(=O)C2=C(C1)OC(N)=C(C#N)[C@@]21C(=O)N(CC(N)=O)c2ccccc21,-,0,0
Cc1c(Cl)cccc1Nc1nc(N)nc(CSC(=S)N2CCOCC2)n1,-,0,-
CCC1CCCCN1C(=O)CSc1nc(N)cc(N)n1 (configuration not stated),-,8.9µM,-
COc1ccc(N2CCN(S(=O)(=O)c3ccc(C(=O)NCc4ccco4)cc3)CC2)cc1,0,7.9µM,0
O=C(O)CCC/C=C\C[C@@H]1C(/C=C/[C@@H](O)COc2cccc(C(F)(F)F)c2)[C@@H](O)C[C@@H]1O (some centres not stated),-,0,-
CCOC(=O)c1oc2ccccc2c1CN1CCN(C(=O)c2ccccc2)CC1,0,20µM,-109
O=C1C=C(Nc2nc(C(=O)O)cc(=O)[nH]2)c2ccccc2C1=O,0,0[13.5 µM],-
COc1ccccc1N1C(=O)CC(Sc2nc(C)cc(C)n2)C1=O (configuration not stated),0,0,0
COc1ccccc1C(=O)C1CCCN(C(=O)c2ccccn2)C1 (configuration not stated),-,0,-
CCOC(=O)/C(C)=C1\NC(C)(C)Cc2ccccc21,20µM,?,0
SMILES,HPGD inh,ALDH1A1 inh,PNC assembly inh
COc1cc(/C=C2\SC(=Nc3ccc(O)cc3)NC2=O)cc(OC)c1O,-,0,-
CCN1C(=O)[C@H]2[C@H]3[C@H](O)[C@H](O)C/C(=N/OC)[C@@H]3CC[C@@H]2C1=O,-,0[13.5 µM],-
N=C1C=CC(=C(c2ccc(N)cc2)c2ccc(N)cc2)C=C1,10µM,0[13.5 µM],-
CC(C)C1Oc2ccccc2N(CC(=O)N(Cc2ccccn2)C2CC2)C1=O (configuration not stated),0,0,-100.0
CCCCCCCC/C=C\CCCCCCCC(=O)NCCCC(=O)O,0,0,-
O=C(Nc1ccccc1)N1CC[C@@]2(CCCN(C(=O)c3cccc(F)c3)C2)C1,0,0,-
c1ccc(CCc2nc(-c3ccccc3)no2)cc1,0,0,0
COc1ccccc1C1CC(=O)Oc2cc(O)ccc21 (configuration not stated),0,?,-
CCOC(=O)N1CCN(c2ccc(Cl)cc2)CC1,0,0,0
CC(C)(C)C(=O)NC(=S)Nc1ccccc1N1CCCC1,-,0,-
O=C(O)CSCc1ccc(Cl)cc1,0,0,0
N#CCCN(C(=S)NC(=O)c1ccco1)c1ccccc1F,-,7.94µM,-
O=C(Cn1c(=O)[nH]c2ccsc2c1=O)NC1CCCCCC1,0,0,-100
Cc1ccccc1-n1c(=O)cc(N2CCCCCC2)[nH]c1=O,0,0,0
Cc1ccccc1C(=O)NC(=S)Nc1ccccc1C(F)(F)F,0,13µM,0
O=C(NC12CC3CC(CC(C3)C1)C2)OCCNC1CCCCC1,-,0,-
Fc1cccc(NC(=S)Nc2cccnc2)c1,-,0,-
CCOC(=O)C(CC)Sc1nc2c(c(=O)[nH]c(=O)n2C)n1C/C=C(/C)Cl (configuration not stated),4µM,3.5µM,0
Cc1noc(C)c1S(=O)(=O)N1CCc2nc(-c3ccccc3)c3c(c2C1)CO[C@@H](C)C3,0,0[13.5 µM],-
O=C(Nc1cccnc1)c1ccccc1F,0,0,?
Cn1c(=O)c2c(nc(N3CCCCC3)n2CCNC2=NCCC2)n(C)c1=O,0,0,0
CNC(=S)N1N=C(c2ccc(Br)cc2)CC1c1ccc(Br)cc1 (configuration not stated),0,0,?
CCc1nc(SCc2cccnc2)c2c(=O)n(C)c(=O)n(C)c2n1,0,0,0
Cc1cccc2[nH]c(CN(C)Cc3nc(CC4CC4)no3)nc12,-,0,-
CC(=O)c1ccc(NC(=S)NCCc2cccc(Cl)c2)cc1,-,0,-
SMILES,HPGD inh,ALDH1A1 inh,PNC assembly inh
Cc1c(O)ccc(C(=O)COc2ccc(F)cc2)c1O,-,18µM,0
CCCCN1CCc2c([nH]c3ccc(C)cc23)C1=O,?,?,-100
O=C(Nc1ccn(-c2ccccc2)n1)c1ccc(Cl)cc1,0,0,0
COc1cccc(C2C(C#N)=C(N)N(c3ncn[nH]3)C3=C2C(=O)CCC3)c1 (configuration not stated),0,0,?
Cc1nc2c(c(C)c1C#N)C(=O)c1ccccc1-2,0,0,-96.3
Cc1c(NS(=O)(=O)c2cccc(C(=O)OCC(=O)N(C)C3CCCCC3)c2)c(=O)n(-c2ccccc2)n1C,-,0,-
CC1CCN(CC(=O)N2c3ccccc3Sc3cc4ccccc4cc32)CC1,0,0[13.5 µM],-
CCOC(=O)C(C)/C(C)=N/NC(N)=S (configuration not stated),?,?,0
COc1ccc(N(CC(=O)N2CCN(c3ccc(Cl)cc3)CC2)S(=O)(=O)c2c(C)n[nH]c2C)cc1,-,0,-
COc1ccc2cc(C(=O)NCC(=O)O)sc(=O)c2c1OC,0,0,0
O=C(CCN1CCOCC1)c1ccc2c(c1)OCCO2,0,0.45µM,0

# High-throughput results (PubChem BioAssay)
